This note sets out measurements from PubChem BioAssay (EPA / NIEHS).

The nature of test [1]: CEETOX_H295R_PROG: CeeTox H295R High-throughput Steroidogenesis Assay for Progesterone (PROG) (AID 2283442). Particulars: actives raise or lower the signal. The procedure, abridged:
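Steps: seed H295R cells and let them adhere overnight; prime 48 h with 10 uM forskolin; dose with compound in DMSO at 0.1% final for 48 h; extract medium steroids with MTBE; measure progesterone by LC-MS/MS. MTT viability was run in the same wells.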

Read-out in test [2]: Fatty acid synthase (Homo sapiens) (UniProt P49327)
In words: LTEA_HepaRG_FASN: Life Technologies and Expression Analysis (LTEA) Assay for Fatty Acid Synthase (FASN) using HepaRG (AID 2283448).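 For AC50: differentiated human HepaRG liver cells in serum-free induction medium.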 Particulars: mRNA level, 48 h; actives raise or lower the signal. In outline:
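Cells were plated, cultured 48 h, switched to serum-free induction medium, then dosed in duplicate (max 100 uM, half-log dilutions, 0.5% DMSO) for 48 h. RNA was then isolated and FASN quantified by qRT-PCR.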

Read-out in test [3]: Cyclin D2 (CCND2), CCND2 (gene 894)
In words: LTEA_HepaRG_CCND2: Life Technologies and Expression Analysis (LTEA) Assay for Cyclin D2 (CCND2) using HepaRG (AID 2283449). Particulars: mRNA level, 48 h; actives raise or lower the signal. In outline:
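CCND2 transcript levels, quantified by qRT-PCR and normalised to three housekeeping genes, were fitted bidirectionally against 0.5% DMSO. HepaRG cultures were dosed 48 h in duplicate with an 8-point half-log series up to 100 uM.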

Read-out in test [4]: Cyclin Dependent Kinase Inhibitor 1A (CDKN1A), CDKN1A (gene 1026)
In words: LTEA_HepaRG_CDKN1A: Life Technologies and Expression Analysis (LTEA) Assay for Cyclin Dependent Kinase Inhibitor 1A (CDKN1A) using HepaRG (AID 2283450). Particulars: mRNA level, 48 h; actives raise or lower the signal. The procedure, abridged: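 Read-out is CDKN1A mRNA by TaqMan qRT-PCR, normalized to three housekeeping genes and fitted in both directions against the DMSO baseline. Human HepaRG cells were treated 48 h with test chemicals up to 100 uM in half-log steps, 0.5% DMSO.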

Read-out in test [5]: Cyclin D1 (CCND1), CCND1 (gene 595)
In words: LTEA_HepaRG_CCND1: Life Technologies and Expression Analysis (LTEA) Assay for Cyclin D1 (CCND1) using HepaRG (AID 2283451).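 For AC50: differentiated human HepaRG liver cells in serum-free induction medium; TaqMan qRT-PCR transcript level normalised to ACTB GAPDH and POLR2A housekeeping genes.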 As to conditions: mRNA level, 48 h; actives raise or lower the signal. The procedure, abridged: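 HepaRG plated 48 h, medium switched to serum-free induction medium, chemicals added in duplicate (top 100 uM, half-log steps, 0.5% DMSO) for 48 h, cells lysed, RNA measured by TaqMan qRT-PCR.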

Read-out in test [6]: catalase (CAT), CAT (gene 847)
The test can be described thus: LTEA_HepaRG_CAT: Life Technologies and Expression Analysis (LTEA) Assay for catalase (CAT) using HepaRG (AID 2283452).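 For AC50: TaqMan qRT-PCR signal normalized to ACTB GAPDH and POLR2A housekeeping genes.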 Particulars: mRNA level, 48 h; actives raise or lower the signal. The procedure, abridged: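 Expression of CAT was quantified by TaqMan qRT-PCR with ACTB/GAPDH/POLR2A normalization after 48 h chemical exposure of HepaRG. Eight-point half-log series, top 100 uM, in 0.5% DMSO; gain or loss fitted against vehicle.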

Read-out in test [7]: flavin-containing dimethylaniline monooxygenases 3 (FMO3), FMO3 (gene 2328)
The test can be described thus: LTEA_HepaRG_FMO3: Life Technologies and Expression Analysis (LTEA) Assay for flavin-containing dimethylaniline monooxygenases 3 (FMO3) using HepaRG (AID 2283453).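 For AC50: differentiated human HepaRG liver cells in serum-free induction medium.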 Particulars: mRNA level, 48 h; actives raise or lower the signal. In outline: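 FMO3 transcript quantified by TaqMan qRT-PCR against three housekeeping genes after 48 h chemical exposure of HepaRG cells. Eight-point half-log series, top 100 uM, 0.5% DMSO vehicle; phenobarbital 1mM induction control; up- or down-regulation fitted.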

Read-out in test [8]: Cytochrome P450 (CYP1A1), CYP1A1 (gene 1543)
The test can be described thus: LTEA_HepaRG_CYP1A1: Life Technologies and Expression Analysis (LTEA) Assay for Cytochrome P450 (CYP1A1) using HepaRG (AID 2283454). As to conditions: mRNA level, 48 h; actives raise or lower the signal. In outline: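 HepaRG, 48 h post-plating switched to serum-free induction medium; 8-pt conc-response (top 100 uM, half-log, 0.5% DMSO), duplicates, 48 h. Lysis in RLT, TaqMan qRT-PCR for CYP1A1; gain or loss vs DMSO.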

Read-out in test [9]: Forkhead box O1 (FOXO1), FOXO1 (gene 2308)
The test can be described thus: LTEA_HepaRG_FOXO1: Life Technologies and Expression Analysis (LTEA) Assay for Forkhead box O1 (FOXO1) using HepaRG (AID 2283456). As to conditions: mRNA level, 48 h; actives raise or lower the signal. In outline:
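FOXO1 transcript quantified by qRT-PCR after 48 h chemical exposure (top 100 uM, half-log steps, 0.5% DMSO) of HepaRG cells, housekeeping-normalized (ACTB/GAPDH/POLR2A). Changes fitted in both directions relative to vehicle.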

Test [10] in a line: CEETOX_H295R_TESTO: CeeTox H295R High-throughput Steroidogenesis Assay for Testosterone (TESTO) (AID 2283457). As to conditions: actives raise or lower the signal. In outline:
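H295R, passage ≤10, 48 h dosing; media extracted with MTBE → HPLC-MS/MS for testosterone; 7-pt standard curve sets LLOQ/ULOQ; bidirectional fit vs DMSO; MTT viability same wells.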

Read-out in test [11]: growth arrest and DNA damage 45 (GADD45A), GADD45A (gene 1647)
In words: LTEA_HepaRG_GADD45A: Life Technologies and Expression Analysis (LTEA) Assay for growth arrest and DNA damage 45 (GADD45A) using HepaRG (AID 2283458). Particulars: mRNA level, 48 h; actives raise or lower the signal. In outline: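 Transcript induction or loss, quantified by TaqMan qRT-PCR against three housekeeping genes, is the read-out. HepaRG cells received chemicals for 48 h across eight half-log concentrations from 100 uM in 0.5% DMSO; gain and loss fitted relative to DMSO.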

Read-out in test [12]: Forkhead box O3 (FOXO3), FOXO3 (gene 2309)
In words: LTEA_HepaRG_FOXO3: Life Technologies and Expression Analysis (LTEA) Assay for Forkhead box O3 (FOXO3) using HepaRG (AID 2283459). As to conditions: mRNA level, 48 h; actives raise or lower the signal. The procedure, abridged: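 FOXO3 transcript measured by qRT-PCR (normalized to ACTB, GAPDH, POLR2A) after 48 h exposure of HepaRG cells in serum-free induction medium. Duplicates, eight half-log concentrations up to 100 uM, 0.5% DMSO; gain or loss fitted against DMSO.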

Read-out in test [13]: ABC Transporter (ABCB1), ABCB1 (gene 5243)
The test can be described thus: LTEA_HepaRG_ABCB1: Life Technologies and Expression Analysis (LTEA) Assay for ABC Transporter (ABCB1) using HepaRG (AID 2283460). As to conditions: mRNA level, 48 h; actives raise or lower the signal. The procedure, abridged:
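ABCB1 transcript level measured by TaqMan qRT-PCR against three housekeeping genes after 48 h chemical exposure of differentiated HepaRG cells. Top concentration 100 uM, half-log steps, eight points, 0.5% DMSO vehicle; bidirectional fit relative to DMSO.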

Read-out in test [14]: growth arrest and DNA damage 45 (GADD45B), GADD45B (gene 4616)
In words: LTEA_HepaRG_GADD45B: Life Technologies and Expression Analysis (LTEA) Assay for growth arrest and DNA damage 45 (GADD45B) using HepaRG (AID 2283461). Particulars: mRNA level, 48 h; actives raise or lower the signal. In outline:
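HepaRG, ~100,000 cells/well, 48 h plating; serum-free induction medium; cpd 100 uM top, half-log x8, 0.5% DMSO, duplicate, 48 h; lysis in RLT, RNA isolation, qRT-PCR; norm ACTB/GAPDH/POLR2A; bidirectional fit vs DMSO.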

Read-out in test [15]: ABC Transporter (ABCC3), ABCC3 (gene 8714)
The test can be described thus: LTEA_HepaRG_ABCC3: Life Technologies and Expression Analysis (LTEA) Assay for ABC Transporter (ABCC3) using HepaRG (AID 2283462). Particulars: mRNA level, 48 h; actives raise or lower the signal. In outline:
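Human HepaRG, 48 h dosing, 8-pt half-log series from 100 uM, 0.5% DMSO vehicle, duplicates. ABCC3 mRNA by TaqMan qRT-PCR, housekeeping-normalized; bidirectional curve fit vs DMSO.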

Read-out in test [16]: ABC Transporter (ABCB11), ABCB11 (gene 8647)
In words: LTEA_HepaRG_ABCB11: Life Technologies and Expression Analysis (LTEA) Assay for ABC Transporter (ABCB11) using HepaRG (AID 2283463). As to conditions: mRNA level, 48 h; actives raise or lower the signal. In outline: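 ABCB11 transcript levels quantified by TaqMan qRT-PCR against three housekeeping genes after 48 h chemical exposure of HepaRG cultures. Concentrations up to 100 uM in half-log steps, 0.5% DMSO vehicle; both induction and suppression scored.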

Read-out in test [17]: ABC Transporter (ABCC2), ABCC2 (gene 1244)
In words: LTEA_HepaRG_ABCC2: Life Technologies and Expression Analysis (LTEA) Assay for ABC Transporter (ABCC2) using HepaRG (AID 2283464). Particulars: mRNA level, 48 h; actives raise or lower the signal. In outline:
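HepaRG, 48 h post-plating; serum-free induction medium; cpd 8-pt, 100 uM top, half-log, 0.5% DMSO, duplicate, 48 h. Readout: ABCC2 mRNA by qRT-PCR, norm. ACTB/GAPDH/POLR2A. Bidirectional fit vs DMSO baseline.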

Read-out in test [18]: Broad substrate specificity ATP-binding cassette transporter ABCG2 (Homo sapiens) (UniProt Q9UNQ0)
In words: LTEA_HepaRG_ABCG2: Life Technologies and Expression Analysis (LTEA) Assay for ABC Transporter (ABCG2) using HepaRG (AID 2283465). As to conditions: mRNA level, 48 h; actives raise or lower the signal. In outline: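 ABCG2 transcript was quantified by TaqMan qRT-PCR against three housekeeping genes in HepaRG cells. Cells were treated in duplicate for 48 h across an 8-point half-log series up to 100 uM, with 0.5% DMSO vehicle. Gain or loss versus DMSO was fit.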

Calls of active or inactive are those of the source. Rule for the calls: active = hit-call score of the fitted dose curve at least 0.9, where 1 is the maximum; inactive = score below 0.9.

Chain of Fatty acid synthase (Homo sapiens) (P49327 whole entry, looked up): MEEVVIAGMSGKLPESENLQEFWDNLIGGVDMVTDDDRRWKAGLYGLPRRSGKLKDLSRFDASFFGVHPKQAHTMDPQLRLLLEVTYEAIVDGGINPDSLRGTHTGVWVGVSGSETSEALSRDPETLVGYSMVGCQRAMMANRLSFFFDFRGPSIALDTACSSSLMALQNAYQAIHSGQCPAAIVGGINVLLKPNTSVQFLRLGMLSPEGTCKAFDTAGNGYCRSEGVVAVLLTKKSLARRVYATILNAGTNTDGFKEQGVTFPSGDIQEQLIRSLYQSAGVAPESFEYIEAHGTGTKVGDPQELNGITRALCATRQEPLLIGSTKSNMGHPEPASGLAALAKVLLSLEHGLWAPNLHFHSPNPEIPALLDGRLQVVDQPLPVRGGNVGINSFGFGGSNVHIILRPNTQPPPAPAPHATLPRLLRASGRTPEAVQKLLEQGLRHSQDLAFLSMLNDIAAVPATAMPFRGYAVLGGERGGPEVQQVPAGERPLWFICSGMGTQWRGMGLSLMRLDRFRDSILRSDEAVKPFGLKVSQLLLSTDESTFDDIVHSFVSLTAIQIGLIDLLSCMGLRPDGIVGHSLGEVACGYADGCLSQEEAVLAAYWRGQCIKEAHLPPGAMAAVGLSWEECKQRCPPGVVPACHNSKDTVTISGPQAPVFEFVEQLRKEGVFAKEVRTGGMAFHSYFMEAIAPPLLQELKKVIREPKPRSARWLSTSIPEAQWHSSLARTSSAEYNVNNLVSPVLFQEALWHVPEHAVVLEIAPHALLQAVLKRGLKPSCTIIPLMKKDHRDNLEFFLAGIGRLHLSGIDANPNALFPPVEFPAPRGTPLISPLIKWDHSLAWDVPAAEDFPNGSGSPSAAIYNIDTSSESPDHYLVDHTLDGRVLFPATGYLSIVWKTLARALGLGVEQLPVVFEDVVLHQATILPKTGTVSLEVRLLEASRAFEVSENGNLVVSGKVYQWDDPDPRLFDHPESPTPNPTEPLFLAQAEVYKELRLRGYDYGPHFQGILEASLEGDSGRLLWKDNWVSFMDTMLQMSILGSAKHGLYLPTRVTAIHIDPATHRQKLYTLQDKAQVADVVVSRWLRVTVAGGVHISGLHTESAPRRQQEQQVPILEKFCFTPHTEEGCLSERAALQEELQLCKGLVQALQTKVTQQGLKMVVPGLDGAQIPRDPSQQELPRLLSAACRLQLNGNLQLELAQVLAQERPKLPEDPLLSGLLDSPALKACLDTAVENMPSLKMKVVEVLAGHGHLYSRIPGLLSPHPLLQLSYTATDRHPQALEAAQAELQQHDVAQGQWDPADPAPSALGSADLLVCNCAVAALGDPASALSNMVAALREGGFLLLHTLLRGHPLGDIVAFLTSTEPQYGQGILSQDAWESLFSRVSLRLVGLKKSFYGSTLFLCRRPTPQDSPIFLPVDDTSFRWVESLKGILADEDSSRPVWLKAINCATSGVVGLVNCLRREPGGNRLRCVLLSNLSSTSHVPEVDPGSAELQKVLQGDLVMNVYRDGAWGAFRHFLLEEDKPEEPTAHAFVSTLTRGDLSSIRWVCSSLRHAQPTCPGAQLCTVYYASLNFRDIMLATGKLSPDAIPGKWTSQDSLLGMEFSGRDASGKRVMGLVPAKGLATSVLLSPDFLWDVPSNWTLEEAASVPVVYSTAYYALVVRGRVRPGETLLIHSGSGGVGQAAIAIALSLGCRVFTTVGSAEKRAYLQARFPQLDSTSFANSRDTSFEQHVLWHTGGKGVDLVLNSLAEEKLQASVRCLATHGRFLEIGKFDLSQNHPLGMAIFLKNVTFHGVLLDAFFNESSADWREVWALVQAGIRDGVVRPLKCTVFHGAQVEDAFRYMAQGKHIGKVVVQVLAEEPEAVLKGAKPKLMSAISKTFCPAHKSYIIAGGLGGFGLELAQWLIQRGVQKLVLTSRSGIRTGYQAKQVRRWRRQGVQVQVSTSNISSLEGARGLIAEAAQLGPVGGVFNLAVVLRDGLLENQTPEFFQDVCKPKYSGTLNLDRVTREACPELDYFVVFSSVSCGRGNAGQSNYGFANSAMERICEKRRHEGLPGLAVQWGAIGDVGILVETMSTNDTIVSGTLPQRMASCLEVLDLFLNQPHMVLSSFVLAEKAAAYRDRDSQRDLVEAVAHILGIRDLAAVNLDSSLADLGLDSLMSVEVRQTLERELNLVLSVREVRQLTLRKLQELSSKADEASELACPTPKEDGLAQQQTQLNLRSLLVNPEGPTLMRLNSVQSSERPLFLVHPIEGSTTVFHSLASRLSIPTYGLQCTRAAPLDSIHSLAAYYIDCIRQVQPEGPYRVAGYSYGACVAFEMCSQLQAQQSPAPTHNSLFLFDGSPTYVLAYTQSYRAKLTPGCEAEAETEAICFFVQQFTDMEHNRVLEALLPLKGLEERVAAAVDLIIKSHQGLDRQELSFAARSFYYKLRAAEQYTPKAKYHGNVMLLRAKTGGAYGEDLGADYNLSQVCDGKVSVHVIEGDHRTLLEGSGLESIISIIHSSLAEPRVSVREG
Chain of Broad substrate specificity ATP-binding cassette transporter ABCG2 (Homo sapiens) (Q9UNQ0 whole entry, looked up): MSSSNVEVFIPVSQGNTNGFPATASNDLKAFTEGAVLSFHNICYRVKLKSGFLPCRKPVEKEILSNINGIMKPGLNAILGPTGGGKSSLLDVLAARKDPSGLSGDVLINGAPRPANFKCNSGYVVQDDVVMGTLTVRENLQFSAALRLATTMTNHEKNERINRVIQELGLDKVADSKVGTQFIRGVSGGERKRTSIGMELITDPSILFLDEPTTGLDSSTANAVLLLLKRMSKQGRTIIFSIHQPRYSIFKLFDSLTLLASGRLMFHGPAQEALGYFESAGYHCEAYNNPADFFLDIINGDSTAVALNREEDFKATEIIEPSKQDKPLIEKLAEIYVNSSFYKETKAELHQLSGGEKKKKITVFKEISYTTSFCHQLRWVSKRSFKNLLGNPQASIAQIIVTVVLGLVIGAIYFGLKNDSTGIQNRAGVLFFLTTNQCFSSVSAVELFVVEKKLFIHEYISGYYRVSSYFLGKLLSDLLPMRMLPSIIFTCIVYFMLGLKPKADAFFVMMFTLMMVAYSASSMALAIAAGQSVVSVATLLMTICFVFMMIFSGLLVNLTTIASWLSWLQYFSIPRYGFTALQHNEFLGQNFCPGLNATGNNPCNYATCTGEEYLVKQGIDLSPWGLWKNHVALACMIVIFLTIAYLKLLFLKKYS

In the case of `CNS(=O)(=O)c1cc(C(=O)N2CCC(CCN3C4CCC3CC(n3c(C)nc5ccccc53)C4)(c3cccc(F)c3)CC2)c(Cl)cc1F` (stereo not drawn), the result in test [1], in test [2], in test [3], in test [5], in test [8] and in test [9] was inactive. Further, the compound was classed as inactive in test [10], in test [11], in [12], in test [13], in [14] and in [17]. Besides, the AC50 was 31 µM (active) in test [4]; 15.6 µM (active) in test [6]; 24.2 µM (active) in test [7]; 12.5 µM (active) in test [15]; 24.5 µM (active) in test [16]; 17.1 µM (active) in [18].
On to `Cc1ccc(O)cc1`, for which the compound was classed as inactive in test [1], in [2], in [3], in test [4], in [5] and in test [6]. Also, the result in test [7], in test [9], in [10], in test [11], in [12] and in test [13] was inactive. Moreover, the outcome in [14], in test [15], in test [16], in [17] and in test [18] was inactive.
For the compound `Fc1ccccc1[C@@H](F)COC1CCC(Nc2ncnc3[nH]ncc23)CC1` (stereo partly drawn), the compound was classed as inactive in test [1], in test [3], in test [10], in test [11], in [12] and in test [15]. Also, in test [18], the outcome was inactive. For the same compound, the half-maximal activity concentration (AC50) in [2] was 50 µM (active); in test [4], 31.8 µM (active); in test [5], 86.4 µM (active); in test [6], 37.3 µM (active); in test [7], 31.9 µM (active); in [8], 94.7 µM (active). Moreover, the AC50 in [9] was 82.1 µM (active); in test [13], 50 µM (active); in test [14], 81.7 µM (active); in test [16], 71.1 µM (active); in test [17], 65.4 µM (active).
